Activity calls are given as the source filed them.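 The calls were made as follows: active = blocks over 70% of labeled estradiol binding at 10 µM, or over a set limit at 100 nM; inactive = the rest.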
Target: Estrogen receptor beta (Homo sapiens) (UniProt Q92731)
Assay: displacement of fluorescent estrogen from ERbeta – cell-based, Cos7 ERbeta-GFP, flow cytometry, primary screen (AID 1210);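 also: 0% = DMSO vehicle wells and 100% = complete loss of labeled estradiol signal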
Conditions: fluorescent estrogen binding, stronger effect = higher value
[1] = ligand binding inhibition, at 0.1 µM

Chain of Estrogen receptor beta (Homo sapiens) (Q92731 whole entry, looked up): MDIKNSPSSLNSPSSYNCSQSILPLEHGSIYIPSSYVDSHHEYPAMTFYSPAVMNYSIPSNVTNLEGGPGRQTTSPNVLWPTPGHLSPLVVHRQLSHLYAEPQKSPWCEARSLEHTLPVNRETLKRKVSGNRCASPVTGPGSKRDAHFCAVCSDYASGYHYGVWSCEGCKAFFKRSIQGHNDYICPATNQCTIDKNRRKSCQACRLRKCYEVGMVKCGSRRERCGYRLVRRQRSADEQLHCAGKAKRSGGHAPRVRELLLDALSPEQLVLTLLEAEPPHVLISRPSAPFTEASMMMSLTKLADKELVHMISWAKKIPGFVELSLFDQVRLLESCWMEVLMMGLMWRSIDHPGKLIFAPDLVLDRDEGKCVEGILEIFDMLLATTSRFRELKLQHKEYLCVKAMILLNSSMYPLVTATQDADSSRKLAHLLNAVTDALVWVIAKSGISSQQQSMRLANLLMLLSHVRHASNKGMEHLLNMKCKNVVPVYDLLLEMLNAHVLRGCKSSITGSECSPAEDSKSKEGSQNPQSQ

Structure (SMILES)	inhibition (at 10 µM)	inhibition [1]
CCN(c1ccccc1)S(=O)(=O)c1cc(C(=O)O)ccc1C	2% (inactive)	13%
CC(C)c1ccc2c(c1)[C@H]1OCC[C@H]1[C@@H](c1cccs1)N2	0% (inactive)	36%
COc1ccc(C2Nc3ccccc3C(=O)N2c2ccc(C)cc2)cc1Cn1cc([N+](=O)[O-])cn1 (stereo unspecified)	20% (inactive)	2%
CC(C)CN(C(=O)COC(=O)c1cc2c(s1)CCC2)C1CCS(=O)(=O)C1 (stereo unspecified)	25% (inactive)	28%
C/C(N)=C(/C#N)C(=O)CSc1nnc(Nc2cccc(C)c2C)s1	39% (inactive)	7%
COc1ccc(N2Cc3cccc(C(=O)O)c3C2=O)cc1	42% (inactive)	32%
Cc1[nH]c2ccc(-c3nnc(SCC(=O)c4ccccc4F)o3)cc2c1C	18% (inactive)	28%
Cc1ccc(C(=O)N/N=C/c2ccc([N+](=O)[O-])s2)cc1	38% (inactive)	58%
O=C1C=CC(O)(c2cc(=O)c3c(O)cc(O)cc3o2)C=C1	29% (inactive)	8%
COC(=O)c1ccc(CC(=O)c2c(C)cc(O)cc2O)o1	62% (inactive)	22%
COc1ccc(-c2cn3c(C)c(C(=O)Nc4ccncc4)sc3n2)cc1	60% (inactive)	19%
COc1ccc(NC(=O)CN(c2ccccc2)S(=O)(=O)N(C)C)cc1OC	40% (inactive)	15%
Cc1nnc(NC(=O)CSc2nc3c(c(=O)n2CCc2ccccc2)SC(C)C3)s1 (stereo unspecified)	45% (inactive)	34%
O=C(CSc1nc2scc(-c3ccco3)c2c(=O)n1-c1ccccc1)NCC1CCCO1 (stereo unspecified)	55% (inactive)	50%
O=C(Oc1ccc(-c2cnc3ccccc3n2)cc1)c1ccc(Br)o1	72% (active)	29%
O=c1cc(-c2ccco2)oc2c1ccc1ccccc12	49% (inactive)	22%
Cc1csc2nc(CCNS(=O)(=O)c3ccc4c(c3)OCCO4)cn12	13% (active)	87%
CCCCCCNC(=O)c1cc(-c2ccco2)nc2ccccc12	92% (active)	2%
O=C(Oc1cccc(-c2cnc3ccccc3n2)c1)c1ccco1	9% (inactive)	4%
CCc1nc(N)nc(N)c1-c1ccc(Cl)cc1	38% (inactive)	25%
COc1cc(C(=O)Nc2nnc(-c3sccc3C)s2)cc(OC)c1OC	52% (inactive)	34%
O=C(c1cc2c(s1)CCC2)N1CCN(c2ccccc2)CC1	52% (inactive)	7%

Structure (SMILES)	inhibition (at 10 µM)	inhibition [1]
CCOC(=O)CN1C(c2ccc(O)cc2)Nc2ccc(Br)cc2C1c1ccccc1 (stereo unspecified)	48% (inactive)	23%
CCc1ccc2c(c1)[C@H]1OCC[C@H]1[C@@H](c1cccs1)N2	0% (inactive)	65%
C1=C(N2CCOCC2)/C(=C/c2nc3ccccc3[nH]2)CC1	26% (inactive)	20%
COc1cc(NC(=O)COc2ccc(-n3cnnn3)cc2)c(OC)cc1Cl	61% (inactive)	17%
O=C(Cn1ncc2c(=O)oc3ccccc3c21)Nc1nc2ccccc2s1	35% (inactive)	7%
Cc1cc(C)n2nc(SCc3cc(=O)oc4cc(O)ccc34)nc2n1	19% (inactive)	19%
CCCCNS(=O)(=O)c1ccc(NC(=O)C(Sc2ccccc2)c2ccccc2)cc1 (stereo unspecified)	41% (inactive)	14%
O=C(Nc1ccccc1[N+](=O)[O-])C1=C(O)CCn2c1nc1ccccc12	37% (inactive)	46%
O=c1cc(O)c2c(=O)n(-c3ccccc3)c3c(c2o1)CCCCCC3	59% (inactive)	2%
O=C(CSc1nnnn1-c1ccccc1)Nc1nsc(-c2ccc(Cl)cc2)n1	36% (inactive)	21%
O=C(Cc1cccs1)Nc1nncs1	26% (inactive)	16%
COc1ccc(C(Nc2ccccn2)c2oc(CO)cc(=O)c2O)cc1 (stereo unspecified)	75% (active)	40%
CCN(CC)c1ccc(-c2nn3c(-c4ccccc4OC)nnc3s2)cc1	32% (inactive)	24%
CN1CCC(=NNC(=O)c2cn(-c3ccccc3)nc2-c2ccccc2)CC1	32% (inactive)	6%
COc1ccc(NC(=O)CSc2nc3ccccc3c3nc4ccccc4n23)cc1	38% (inactive)	44%
O=C(COC(=O)CCC(=O)c1cccs1)NCc1ccco1	54% (inactive)	12%
Cc1cc(C(=O)CSc2nnc(-c3ccccc3F)o2)c(C)n1Cc1cccs1	51% (inactive)	30%
CCC(Sc1ncnc2sc(C)c(C)c12)C(=O)OC (stereo unspecified)	27% (inactive)	41%
Cc1ccc(S(=O)(=O)NCCn2c(C)cc3ccccc32)cc1	23% (inactive)	18%
N#CC(C(=O)Nc1ccc(Cl)cc1)=C1Nc2ccccc2N1	59% (inactive)	21%
CN(C)c1ccc(N=Cc2ccco2)cc1	47% (inactive)	14%
